Source: the supplement of paper PMC8047044

system: Neuro-2a; experiment: neurite formation score, plate-normalized to DMSO control mean 5.04 (score (0-8 scale)); higher = more or longer neurites; details: 1 µM
Protocol: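 Neuro-2a mouse neuroblastoma cells in PLL-coated 96-well plates were pre-treated for 1 h in DMEM(+) with each kinase inhibitor at 1 µM, then switched to serum-free DMEM(-) with inhibitor to induce neurite outgrowth and fixed about 2-3 h later. Three blinded observers scored neurite formation from 0 (no neurites) to 8 (long neurites on almost all cells).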

Structure (SMILES)	neurite formation score
COc1ccc(N(C(=O)Oc2c(C)cccc2C)c2ccnc(Nc3ccc(N4CCN(C)CC4)cc3)n2)c(OC)c1	3.88
COc1cc([C@@H]2c3cc4c(cc3[C@H](O)[C@H]3COC(=O)[C@@H]23)OCO4)cc(OC)c1OC	4.24
CC(C)(C)c1cc(C=C(C#N)C#N)cc(C(C)(C)C)c1O [Tyrphostin 9]	4.96
O=c1[nH]c2ccccc2n1C1CCN(Cc2ccc(-c3[nH]c4cc5ncnc5cc4nc3-c3ccccc3)cc2)CC1 [AKT inhibitor VIII]	4.91
Cc1ccccc1-n1c(Cn2cnc3c(N)ncnc32)nc2cccc(C)c2c1=O	5.21
CCN1CCN(C(=O)Cc2ccc(Nc3ncc(F)c(Nc4ccc(C(=O)Nc5ccccc5Cl)cc4)n3)cc2)CC1 [Aurora A Inhibitor I]	3.69
O=c1[nH]c2ccc(Cl)cc2c(N[C@@H]2CN3CCC2CC3)c1-c1nc2ccccc2[nH]1	5.96
Cn1cc(C2=C(c3cn(C4CCN(Cc5ccccn5)CC4)c4ccccc34)C(=O)NC2=O)c2ccccc21	3.91
COc1ccc2c(c[n+](C)c3c4cc5c(cc4ccc23)OCO5)c1OC [Chelerythrine Chloride]	4.57
CC(C)(C)c1cc(C=C(C#N)C#N)cc(Br)c1O	4.24
COC[C@H]1OC(=O)c2coc3c2[C@@]1(C)C1=C(C3=O)[C@@H]2CCC(=O)[C@@]2(C)C[C@H]1OC(C)=O [Wortmannin]	4.63
N#CC(C#N)=Cc1ccc(O)c(O)c1	4.91
